Test in all cases: growth (OD600 after 10 h); higher = more growth (less inhibition)
The subject of assay [1] is E. coli TESEC Alr+ wild-type control. The settings on record: compound 0.1 mM; raw OD600 reference: median of DMSO wells 0.241, cell-free background 0.041. As to the method: (§1)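 TESEC Mtb Alr E. coli, or the Alr+ wild-type control, in 384-well plates with Prestwick library compounds at 0.1 mM and 1% DMSO, across arabinose induction levels of 1E3 to 1E7 nM. Growth is read as OD600 after 10 h at 37 °C in triplicate biological replicates.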

Assay [2] has as its system E. coli TESEC Mtb Alr. The note with it: compound 0.1 mM. As to the method:
as §1

For another assay, the system named is E. coli TESEC Mtb Asd. The note with it: compound 0.1 mM. As to the method: (§2)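 TESEC E. coli strains in which the native enzyme is deleted and replaced by arabinose-inducible Mtb Asd, DapB, CysH or TrpD, each grown in its selective medium. Strains were screened against the Prestwick library at 0.1 mM and 1% DMSO in 384-well format at low and high arabinose induction. Growth is read as OD600 after 10 h in triplicate.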

The test system of another assay is E. coli TESEC Mtb DapB. The settings on record: compound 0.1 mM. As to the method: as §2
Assay [3] concerns E. coli TESEC Alr+ wild-type control. The note with it: compound 0.1 mM; raw OD600 reference: median of DMSO wells 0.49, cell-free background 0.052. As to the method:
(§3)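 TESEC Mtb Alr E. coli (ΔaraC ΔtolC ΔentC Δalr ΔdadX, arabinose-inducible Mtb Alr) or the Alr+ wild-type control strain, grown in defined M9-fructose medium without D-alanine in 96-well plates with Prestwick library compounds at 0.1 mM and 1% DMSO. Low Alr induction is 0.1 µM arabinose and high induction is 10 mM arabinose.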

Assay [4] concerns E. coli TESEC Mtb Alr. The settings on record: compound 0.1 mM. As to the method: as §3
This is another data set of the same source.

[5] abbreviates: arabinose 1000 nM, raw OD600 reference: median of DMSO wells 0.294, cell-free background 0.041.
Where [6] appears, read: arabinose 10000 nM, raw OD600 reference: median of DMSO wells 0.264, cell-free background 0.041.
The mark [7] stands for this setting: arabinose 100000 nM, raw OD600 reference: median of DMSO wells 0.201, cell-free background 0.041.
Setting [8] is: arabinose 1000000 nM, raw OD600 reference: median of DMSO wells 0.193, cell-free background 0.041.
Setting [9] is: arabinose 10000000 nM, raw OD600 reference: median of DMSO wells 0.146, cell-free background 0.041.
Where [10] appears, read: arabinose induction (level): High, raw OD600 reference: median of DMSO wells 0.331, cell-free background 0.041.
Where [11] appears, read: arabinose induction (level): Low, raw OD600 reference: median of DMSO wells 0.417, cell-free background 0.041.
The mark [12] stands for this setting: arabinose induction (level): High, raw OD600 reference: median of DMSO wells […], cell-free background 0.041.
The mark [13] stands for this setting: arabinose induction (level): Low, raw OD600 reference: median of DMSO wells 0.227, cell-free background 0.041.
Setting [14] is: arabinose 100 nM, raw OD600 reference: median of DMSO wells 0.413, cell-free background 0.052.
Where [15] appears, read: arabinose 10000000 nM, raw OD600 reference: median of DMSO wells […], cell-free background 0.052.

The source of these data is the supplement of paper PMC9262897, “Low-cost anti-mycobacterial drug discovery using engineered E. coli” (Nature Communications, 2022).

Counter-ions that a name gives are not always drawn. ± gives the standard deviation of the averaged measurements.

With `CC1=C(C(=O)O)N2C(=O)[C@@H](NC(=O)[C@H](N)c3ccc(O)cc3)[C@H]2SC1` [Cefadroxil], the growth in assay [1] was 0.255 ± 0.012; with E. coli TESEC Mtb Alr [2] (setting [5]) it was 0.2848 ± 0.0015; with E. coli TESEC Mtb Alr [2] (setting [6]), 0.274 ± 0.011; in the assay on E. coli TESEC Mtb Alr [2] (setting [7]), 0.217 ± 0.011; in the assay with E. coli TESEC Mtb Alr [2] (setting [8]) it was 0.199 ± 0.002; with E. coli TESEC Mtb Alr [2] (setting [9]) it was 0.137 ± 0.0042. In addition, the growth turned out to be 0.294 ± 0.035 in the assay with E. coli TESEC Mtb Asd (setting [10]); 0.444 ± 0.13 in the assay with E. coli TESEC Mtb Asd (setting [11]); 0.192 ± 0.0046 in the assay on E. coli TESEC Mtb DapB (setting [12]); 0.222 ± 0.011 with E. coli TESEC Mtb DapB (setting [13]); 0.606 ± 0.045 in assay [3]; 0.427 ± 0.012 in the assay with E. coli TESEC Mtb Alr [4] (setting [14]). Further, the growth in the assay with E. coli TESEC Mtb Alr [4] (setting [15]) was 0.326 ± 0.011.
On to `CCOC(=O)[C@H](CCc1ccccc1)N[C@@H](C)C(=O)N1CCC[C@H]1C(=O)O` [Enalapril maleate], for which the growth is 0.247 ± 0.014 in assay [1]; 0.296 ± 0.017 in the assay on E. coli TESEC Mtb Alr [2] (setting [5]); 0.25 ± 0.0032 with E. coli TESEC Mtb Alr [2] (setting [6]); 0.231 ± 0.03 in the assay on E. coli TESEC Mtb Alr [2] (setting [7]); 0.174 ± 0.0046 with E. coli TESEC Mtb Alr [2] (setting [8]); 0.161 ± 0.009 in the assay on E. coli TESEC Mtb Alr [2] (setting [9]). Moreover, the growth with E. coli TESEC Mtb Asd (setting [10]) worked out at 0.322 ± 0.039; in the assay on E. coli TESEC Mtb Asd (setting [11]), 0.373 ± 0.067; in the assay with E. coli TESEC Mtb DapB (setting [12]), 0.188 ± 0.018; in the assay with E. coli TESEC Mtb DapB (setting [13]), 0.268 ± 0.029; in assay [3], 0.499 ± 0.024; with E. coli TESEC Mtb Alr [4] (setting [14]) it was 0.412 ± 0.011. The compound further showed a growth in the assay on E. coli TESEC Mtb Alr [4] (setting [15]) of 0.355 ± 0.017.
Take `CN1CCC(=C2c3ccccc3Sc3ccccc32)CC1` [Pimethixene maleate]: the growth in assay [1] is 0.0726 ± 0.0016; with E. coli TESEC Mtb Alr [2] (setting [5]) it was 0.0585 ± 0.013; with E. coli TESEC Mtb Alr [2] (setting [6]), 0.0419 ± 0.00051; in the assay on E. coli TESEC Mtb Alr [2] (setting [7]) it was 0.0556 ± 0.0055; in the assay with E. coli TESEC Mtb Alr [2] (setting [8]), 0.0414 ± 0.00026; in the assay on E. coli TESEC Mtb Alr [2] (setting [9]) it was 0.05003 ± 0.00025. Besides, the growth in the assay on E. coli TESEC Mtb Asd (setting [10]) came out at 0.118 ± 0.028; with E. coli TESEC Mtb Asd (setting [11]) it was 0.161 ± 0.0073; in the assay on E. coli TESEC Mtb DapB (setting [12]), 0.15 ± 0.011; in the assay with E. coli TESEC Mtb DapB (setting [13]), 0.223 ± 0.069; in assay [3] it was 0.0544 ± 0.0021; in the assay on E. coli TESEC Mtb Alr [4] (setting [14]), 0.362 ± 0.078. In addition, in the assay with E. coli TESEC Mtb Alr [4] (setting [15]), the growth came to 0.0659 ± 0.0097.
As for `C[C@@H]1C[C@H]2[C@@H]3C[C@H](F)C4=CC(=O)C=C[C@]4(C)[C@@]3(F)[C@@H](O)C[C@]2(C)[C@@]1(O)C(=O)COC(=O)C(C)(C)C` [Flumethasone pivalate], the growth in assay [1] was 0.207 ± 0.028; in the assay on E. coli TESEC Mtb Alr [2] (setting [5]) it was 0.271 ± 0.028; in the assay on E. coli TESEC Mtb Alr [2] (setting [6]) it was 0.267 ± 0.017; in the assay with E. coli TESEC Mtb Alr [2] (setting [7]), 0.209 ± 0.016; in the assay with E. coli TESEC Mtb Alr [2] (setting [8]) it was 0.182 ± 0.022; in the assay with E. coli TESEC Mtb Alr [2] (setting [9]), 0.145 ± 0.012. Moreover, the growth with E. coli TESEC Mtb Asd (setting [10]) is 0.256 ± 0.022; in the assay on E. coli TESEC Mtb Asd (setting [11]) it was 0.319 ± 0.066; in the assay with E. coli TESEC Mtb DapB (setting [12]), 0.2 ± 0.0088; in the assay on E. coli TESEC Mtb DapB (setting [13]), 0.239 ± 0.023; in assay [3] it was 0.521 ± 0.057; in the assay with E. coli TESEC Mtb Alr [4] (setting [14]) it was 0.43 ± 0.025. Further, the growth in the assay with E. coli TESEC Mtb Alr [4] (setting [15]) was 0.373 ± 0.025.
For `NC(=O)c1ncn([C@@H]2O[C@H](CO)[C@@H](O)[C@H]2O)n1` [Ribavirin], the growth was determined as 0.17 ± 0.02 in assay [1]; 0.0986 ± 0.0022 in the assay on E. coli TESEC Mtb Alr [2] (setting [5]); 0.0798 ± 0.0011 in the assay on E. coli TESEC Mtb Alr [2] (setting [6]); 0.117 ± 0.0028 in the assay with E. coli TESEC Mtb Alr [2] (setting [7]); 0.0816 ± 0.0003 in the assay on E. coli TESEC Mtb Alr [2] (setting [8]); 0.106 ± 0.0017 in the assay on E. coli TESEC Mtb Alr [2] (setting [9]). Also, the growth in the assay on E. coli TESEC Mtb Asd (setting [10]) came out at 0.404 ± 0.036; in the assay with E. coli TESEC Mtb Asd (setting [11]), 0.426 ± 0.071; in the assay on E. coli TESEC Mtb DapB (setting [12]) it was 0.196 ± 0.021; in the assay on E. coli TESEC Mtb DapB (setting [13]), 0.203 ± 0.025; in assay [3], 0.54 ± 0.043; with E. coli TESEC Mtb Alr [4] (setting [14]) it was 0.415 ± 0.046. Moreover, the growth with E. coli TESEC Mtb Alr [4] (setting [15]) amounted to 0.24 ± 0.021.
In the case of `CCN(CCCCOC(=O)c1ccc(OC)c(OC)c1)C(C)Cc1ccc(OC)cc1` (stereo unspecified) [Mebeverine hydrochloride], the growth is 0.157 ± 0.004 in assay [1]; 0.231 ± 0.0024 with E. coli TESEC Mtb Alr [2] (setting [5]); 0.243 ± 0.0072 with E. coli TESEC Mtb Alr [2] (setting [6]); 0.18 ± 0.0066 in the assay with E. coli TESEC Mtb Alr [2] (setting [7]); 0.125 ± 0.0057 with E. coli TESEC Mtb Alr [2] (setting [8]); 0.165 ± 0.0094 in the assay with E. coli TESEC Mtb Alr [2] (setting [9]). The growth with E. coli TESEC Mtb Asd (setting [10]) was 0.197 ± 0.026; in the assay on E. coli TESEC Mtb Asd (setting [11]), 0.396 ± 0.046; with E. coli TESEC Mtb DapB (setting [12]), 0.166 ± 0.012; with E. coli TESEC Mtb DapB (setting [13]), 0.252 ± 0.032; in assay [3], 0.435 ± 0.016; with E. coli TESEC Mtb Alr [4] (setting [14]), 0.4063 ± 0.003. This compound came in with a growth with E. coli TESEC Mtb Alr [4] (setting [15]) of 0.311 ± 0.0053.
For `CN1CCC(=C2c3ccccc3CCc3sccc32)CC1` [Pizotifen malate], the growth is 0.127 ± 0.006 in assay [1]; 0.133 ± 0.0045 in the assay on E. coli TESEC Mtb Alr [2] (setting [5]); 0.0893 ± 0.0025 with E. coli TESEC Mtb Alr [2] (setting [6]); 0.0952 ± 0.0015 with E. coli TESEC Mtb Alr [2] (setting [7]); 0.0482 ± 0.0045 in the assay on E. coli TESEC Mtb Alr [2] (setting [8]); 0.0637 ± 0.00071 with E. coli TESEC Mtb Alr [2] (setting [9]). The growth in the assay with E. coli TESEC Mtb Asd (setting [10]) came out at 0.148 ± 0.013; in the assay on E. coli TESEC Mtb Asd (setting [11]), 0.181 ± 0.012; in the assay with E. coli TESEC Mtb DapB (setting [12]) it was 0.178 ± 0.0086; in the assay on E. coli TESEC Mtb DapB (setting [13]), 0.193 ± 0.0037; in assay [3] it was 0.146 ± 0.012; in the assay on E. coli TESEC Mtb Alr [4] (setting [14]), 0.402 ± 0.027. The growth in the assay with E. coli TESEC Mtb Alr [4] (setting [15]) worked out at 0.132 ± 0.054.
